Measured values: publication PMC8384837, “Expanding the binding specificity for RNA recognition by a PUF domain”

Tests used:
Test in all cases: yeast three-hybrid, YBZ-1, SC-Leu-His + 0.5 mM 3-AT, 4 days
Settings in all cases: tags: N-Gal4 AD-HA kept; label: inside an RPR1-promoter hybrid RNA with tandem MS2 sites; ssRNA
[1] = biological target: PUM1 PUF domain R4-ACS (Homo sapiens, UniProt Q14671 828-1176, N971A;H972C;Q975S)
Method in brief: (§1)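 Pumilio-1 PUF domain libraries, randomized (NNK) at the three base-contacting residues of each repeat, were co-expressed with matching RNA elements from a centromeric plasmid in strain YBZ-1 (LexA–MS2 coat fusion, HIS3 reporter). Transformants were plated on SC-Leu (input) and SC-Leu-His + 0.5 mM 3-AT (selection) for four days, and repeat regions were PCR-amplified and Illumina-sequenced. The interaction score is the log2 change in variant frequency from input to selection, with pseudocount 1 where absent.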

[2] = biological target: PUM1 PUF domain R4-GFP (Homo sapiens, UniProt Q14671 828-1176, N971G;H972F;Q975P)
Chain of PUM1 PUF domain R4-GFP (Q14671 828-1176 N971G/H972F/Q975P): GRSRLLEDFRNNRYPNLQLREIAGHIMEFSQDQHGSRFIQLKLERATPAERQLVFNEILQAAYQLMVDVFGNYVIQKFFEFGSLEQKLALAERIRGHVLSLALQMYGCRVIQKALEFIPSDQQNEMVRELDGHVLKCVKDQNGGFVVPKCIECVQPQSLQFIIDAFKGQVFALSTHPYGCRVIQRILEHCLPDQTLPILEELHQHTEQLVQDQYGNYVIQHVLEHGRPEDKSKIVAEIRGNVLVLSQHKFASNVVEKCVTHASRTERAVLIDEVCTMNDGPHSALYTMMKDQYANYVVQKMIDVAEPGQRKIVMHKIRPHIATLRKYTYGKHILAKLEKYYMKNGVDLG
Method in brief: as §1

[3] = biological target: PUM1 PUF domain R3-TRS (Homo sapiens, UniProt Q14671 828-1176, C935T;Q939S)
Chain of PUM1 PUF domain R3-TRS (Q14671 828-1176 C935T/Q939S): as the sequence (Q14671 828-1176 N971G/H972F/Q975P) above, with C108T, Q112S, G144N, F145H, P148Q counted along it
Method in brief: as §1

[4] = biological target: PUM1 PUF domain R3-PHQ (Homo sapiens, UniProt Q14671 828-1176, C935P;R936H)
Chain of PUM1 PUF domain R3-PHQ (Q14671 828-1176 C935P/R936H): as the sequence (Q14671 828-1176 N971G/H972F/Q975P) above, with C108P, R109H, G144N, F145H, P148Q counted along it
Method in brief: as §1

[5] = biological target: PUM1 PUF domain R8-PWW (Homo sapiens, UniProt Q14671 828-1176, N1122P;Y1123W;Q1126W)
Chain of PUM1 PUF domain R8-PWW (Q14671 828-1176 N1122P/Y1123W/Q1126W): as the sequence (Q14671 828-1176 N971G/H972F/Q975P) above, with G144N, F145H, P148Q, N295P, Y296W, Q299W counted along it
Method in brief: as §1

[6] = biological target: PUM1 PUF domain R3-LYL (Homo sapiens, UniProt Q14671 828-1176, C935L;R936Y;Q939L)
Chain of PUM1 PUF domain R3-LYL (Q14671 828-1176 C935L/R936Y/Q939L): as the sequence (Q14671 828-1176 N971G/H972F/Q975P) above, with C108L, R109Y, Q112L, G144N, F145H, P148Q counted along it
Method in brief: as §1

[7] = biological target: PUM1 PUF domain R7-RPV (Homo sapiens, UniProt Q14671 828-1176, S1079R;N1080P;E1083V)
Chain of PUM1 PUF domain R7-RPV (Q14671 828-1176 S1079R/N1080P/E1083V): as the sequence (Q14671 828-1176 N971G/H972F/Q975P) above, with G144N, F145H, P148Q, S252R, N253P, E256V counted along it
Method in brief: as §1

[8] = biological target: PUM1 PUF domain R3-RSQ (Homo sapiens, UniProt Q14671 828-1176, C935R;R936S)
Chain of PUM1 PUF domain R3-RSQ (Q14671 828-1176 C935R/R936S): as the sequence (Q14671 828-1176 N971G/H972F/Q975P) above, with C108R, R109S, G144N, F145H, P148Q counted along it
Method in brief: as §1

[9] = biological target: PUM1 PUF domain R3-MWP (Homo sapiens, UniProt Q14671 828-1176, C935M;R936W;Q939P)
Chain of PUM1 PUF domain R3-MWP (Q14671 828-1176 C935M/R936W/Q939P): as the sequence (Q14671 828-1176 N971G/H972F/Q975P) above, with C108M, R109W, Q112P, G144N, F145H, P148Q counted along it
Method in brief: as §1

[10] = biological target: PUM1 PUF domain R4-ERQ (Homo sapiens, UniProt Q14671 828-1176, N971E;H972R)
Chain of PUM1 PUF domain R4-ERQ (Q14671 828-1176 N971E/H972R): as the sequence (Q14671 828-1176 N971G/H972F/Q975P) above, with G144E, F145R, P148Q counted along it
Method in brief: as §1

Chain of PUM1 PUF domain R4-ACS (Q14671 828-1176 N971A/H972C/Q975S): as the sequence (Q14671 828-1176 N971G/H972F/Q975P) above, with G144A, F145C, P148S counted along it

With “GGCUAGAACUAGUGGAUCCCCCGGCGCCCGGCGGCUCGAGCCCGGGUAAGUGUAAAUAGUCUGCAUGCCGCCGGGCGCCAUGCCUGCAGGUCGACUCUAGAAAACAUG” the binding signal [1] was 2.98 log2 enrichment (interaction score), the binding signal [2] was 4.75 log2 enrichment (interaction score) and the binding signal [3] was 4.62 log2 enrichment (interaction score). For the same sequence, the binding signal [4] was 4.19 log2 enrichment (interaction score), the binding signal [5] was 3.57 log2 enrichment (interaction score) and the binding signal [6] was 4.43 log2 enrichment (interaction score).

In the case of “GGCUAGAACUAGUGGAUCCCCCGGCGCCCGGCGGCUCGAGCCCGGGUAAGUGUAUAUAGUCUGCAUGCCGCCGGGCGCCAUGCCUGCAGGUCGACUCUAGAAAACAUG”, the binding signal [1] is reported as 1.22 log2 enrichment (interaction score) and the binding signal [2] is reported as 5.97 log2 enrichment (interaction score).

With “GGCUAGAACUAGUGGAUCCCCCGGCGCCCGGCGGCUCGAGCCCGGGUAAGUCUAAAUAGUCUGCAUGCCGCCGGGCGCCAUGCCUGCAGGUCGACUCUAGAAAACAUG” the binding signal [7] was 1.08 log2 enrichment (interaction score).

“GGCUAGAACUAGUGGAUCCCCCGGCGCCCGGCGGCUCGAGCCCGGGUAAGUUUAAAUAGUCUGCAUGCCGCCGGGCGCCAUGCCUGCAGGUCGACUCUAGAAAACAUG” was tested, and the binding signal [7] was 3.09 log2 enrichment (interaction score).

With “GGCUAGAACUAGUGGAUCCCCCGGCGCCCGGCGGCUCGAGCCCGGGUAAGUGUAAUUAGUCUGCAUGCCGCCGGGCGCCAUGCCUGCAGGUCGACUCUAGAAAACAUG” the binding signal [8] was 4.22 log2 enrichment (interaction score), the binding signal [3] was 1.31 log2 enrichment (interaction score) and the binding signal [9] was 3.31 log2 enrichment (interaction score). The binding signal [6] was 3.45 log2 enrichment (interaction score).

With “GGCUAGAACUAGUGGAUCCCCCGGCGCCCGGCGGCUCGAGCCCGGGUAAGUGUACAUAGUCUGCAUGCCGCCGGGCGCCAUGCCUGCAGGUCGACUCUAGAAAACAUG” the binding signal [1] was 1.22 log2 enrichment (interaction score), the binding signal [10] was 2.62 log2 enrichment (interaction score) and the binding signal [2] was 5.41 log2 enrichment (interaction score).

In the case of “GGCUAGAACUAGUGGAUCCCCCGGCGCCCGGCGGCUCGAGCCCGGGUAAGUGUAAGUAGUCUGCAUGCCGCCGGGCGCCAUGCCUGCAGGUCGACUCUAGAAAACAUG”, the binding signal [3] is reported as 1.93 log2 enrichment (interaction score), the binding signal [9] is reported as 5.07 log2 enrichment (interaction score) and the binding signal [6] is reported as 4.81 log2 enrichment (interaction score).
